TCR CD3 inh = human TCR-CD3 binding inhibition. 360,000 compounds, 0.37% hits. AID 651800. inhibition, % at 9.4 µM. TAMRA-labeled TCR probe fluorescence, biochemical; in the data active = inhibition above about 19%;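 note: recombinant mutant TCR 2C K166C tagged with TAMRA read by polarization; 0% = receptor in buffer alone and 100% = receptor with positive control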
pPAFAH inh = inhibitors of human plasma PAF acetylhydrolase (pPAFAH); Q13093; recombinant pPAFAH, FP-rhodamine probe fluorescence polarization; inhibition, % at 3.39 µM; 330,000 compounds, 1.5% hits;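 active = inhibition above the mean inhibition across the screen plus 3 SD, cut at about 25% in these data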;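 note: inhibitors block binding of the rhodamine activity-based probe so polarization drops; 0% = enzyme with DMSO and 100% = wells lacking pPAFAH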
Target sequence (Q13093 whole entry, looked up): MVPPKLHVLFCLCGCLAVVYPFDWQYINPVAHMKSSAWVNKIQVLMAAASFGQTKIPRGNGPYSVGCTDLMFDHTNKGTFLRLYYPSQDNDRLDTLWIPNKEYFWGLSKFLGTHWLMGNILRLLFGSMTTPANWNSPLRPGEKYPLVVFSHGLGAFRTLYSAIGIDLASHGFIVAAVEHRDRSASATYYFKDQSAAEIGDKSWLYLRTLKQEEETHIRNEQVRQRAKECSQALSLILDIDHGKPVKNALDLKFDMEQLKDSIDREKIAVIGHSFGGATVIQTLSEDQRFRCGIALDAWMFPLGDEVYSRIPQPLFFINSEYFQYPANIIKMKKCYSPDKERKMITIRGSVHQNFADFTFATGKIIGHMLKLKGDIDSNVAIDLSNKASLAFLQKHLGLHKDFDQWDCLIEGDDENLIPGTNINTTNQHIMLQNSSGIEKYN
PAFAH2 inh = inhibitors of human PAFAH2; Q99487; recombinant PAFAH2, FP-rhodamine activity probe, fluorescence polarization; inhibition, % at 3.39 µM; 340,000 compounds, 0.99% hits;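 active = inhibition above the mean over all tested compounds plus 3 SD, cut at about 30% in these data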;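 note: inhibitors block probe labeling of enzyme so polarization drops; 0% = enzyme with DMSO and 100% = wells lacking PAFAH2 protein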
PAFAH1B2 FP inh = PAFAH1B2 (human) inhibition. 340,000 compounds, 1.2% hits. P68402. recombinant PAFAH1B2, FP-rhodamine activity probe, fluorescence polarization. AID 492953. inhibition, % at 3.39 µM;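 active = inhibition above the mean of all tested compounds plus 3 SD, cut at about 24% in these data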;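 note: 0% = enzyme with DMSO and 100% = wells lacking PAFAH1B2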
PAFAH1B3 inh = blocks human PAF acetylhydrolase 1B catalytic subunit 3; 340,000 compounds, 0.28% hits; recombinant PAFAH1B3, FP-rhodamine probe, fluorescence polarization; Q15102; inhibition, % at 3.39 µM;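 active = inhibition above the screen-wide average of all tested compounds plus 3 SD, cut at about 25% in these data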;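 note: 0% = enzyme with DMSO only and 100% = wells lacking PAFAH1B3 protein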
PAFAH2 confirm = PAFAH2 (human) inhibition, confirmed | shares compounds with PAFAH2 inh | recombinant PAFAH2, FP-rhodamine activity probe, fluorescence polarization | inhibition, % at 3.39 µM | 2,300 compounds, 65% hits | AID 493030;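 active = mean inhibition over three repeats above a set limit taken from the earlier primary screen, cut at about 30% in these data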;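 note: inhibitor blocks binding of rhodamine activity probe so polarization falls; 0% = enzyme with DMSO and 100% = wells lacking PAFAH2 protein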
Numbers without * were called inactive; . = no result given; + = active, no number. Shown are actives, neighbours in structure and some others; about 2.7% of the full set was active somewhere.

SMILES	TCR CD3 inh	pPAFAH inh	PAFAH2 inh	PAFAH1B2 FP inh	PAFAH1B3 inh	PAFAH2 confirm
CC1CCCC(C(=O)O)N1C(=O)CCSC(=O)c1ccccc1 (stereo unspecified)	-9	1	44*	2	11	46*
CC(=O)Nc1ccc(NC(=O)CC(C)n2ccnc2)cc1 (stereo unspecified)	1	3	+	0	-3	5
Cc1ccc(NC2c3ncccc3C(=O)N2Cc2cccs2)cc1C (stereo unspecified)	-4	-2	69*	0	1	-8
O=C(COC(=O)c1ccc(CN2CCCC2=O)cc1)Nc1ccc(F)cc1	6	8	85*	0	6	86*
OC(CSc1nnnn1-c1ccccc1)Cn1c2ccccc2c2ccccc21 (stereo unspecified)	5	.	.	.	.	.
N#CC1(NC(=O)COC(=O)c2cccc(-n3cnnn3)c2)CCCCC1	-8	0	73*	7	5	72*
Cc1ccccc1C(=O)OCc1nnc(-c2ccc(Cl)cc2)o1	1	-2	33*	4	1	25
Cc1cccc(NC(=O)COC(=O)c2cccc(S(=O)(=O)N3CCCCCC3)c2)c1	-4	20	74*	3	-6	63*
CCOC(=O)C1CCCN(C(=O)c2cccc(S(=O)(=O)N(C)c3ccc(C)cc3)c2)C1 (stereo unspecified)	-4	3	4	3	7	.
COc1ccc([N+](=O)[O-])cc1NCc1c(F)cccc1F	3	.	.	.	.	.
CCS(=O)(=O)c1ccc(O)c(NC(=O)/C=C/c2ccccc2)c1	1	17	75*	4	8	73*
CC(=O)c1c(C)[nH]c(C(=O)OCC(=O)Nc2ccc(Cl)c(S(=O)(=O)N(C)C)c2)c1C	6	-2	71*	-3	0	61*
CCCCN(C(=O)C1CCCC1)C1CCS(=O)(=O)C1 (stereo unspecified)	6	.	4	6	1	.
COc1ccc(S(=O)(=O)N2CCN(C(=O)C3CCCO3)CC2)cc1 (stereo unspecified)	6	1	-2	6	-1	.
CCS(=O)(=O)N1CCCC(C(=O)NCCc2ccc(C)cc2)C1 (stereo unspecified)	8	0	7	5	-2	.
O=C(CSc1nnc(CNC(=O)c2ccccc2F)o1)NCCc1ccccc1	0	-4	54*	4	6	2
Nc1nnc(CC(=O)N/N=C\c2ccc(-c3cccc(Cl)c3)o2)s1	-1	16	48*	5	12	19
O=C(COC(=O)c1cccs1)Nc1cccc(S(=O)(=O)N2CCCCC2)c1	3	7	69*	-6	19	64*
CC1(C(=O)NS(=O)(=O)c2cccc(Cl)c2)CCN1C(=O)C1(c2ccccc2)CC1 (stereo unspecified)	6	.	.	.	.	.
COc1ccc(/C=C/C(=O)OCC(=O)NC(C)CCc2ccccc2)cc1OC (stereo unspecified)	8	6	64*	6	2	59*
O=C(COC(=O)c1ccccc1C(=O)c1ccccc1)Nc1cccc([N+](=O)[O-])c1	4	19	89*	7	-5	82*
Cc1cc(C(=O)OCC(=O)Nc2cccc(S(=O)(=O)N3CCOCC3)c2)c(C)o1	0	7	36*	-4	2	27
Cc1c(C)c2cc(Cl)c(O)c(CN(C)C)c2oc1=O	-9	0	0	0	3	.
Cc1ccc2c(c1)CCCO[C@]21O[C@H](CCO)C[C@H](O)[C@H]1O	5	.	.	.	.	.
Cc1[nH]ccc2cc3nc4ccccc4c3cc12	-1	.	.	.	.	.
SMILES	TCR CD3 inh	pPAFAH inh	PAFAH2 inh	PAFAH1B2 FP inh	PAFAH1B3 inh	PAFAH2 confirm
Cn1cccc1C(=O)OCC(=O)N1CCc2ccccc21	2	2	31*	5	0	18
CC(C)Cc1csc(NC(=O)c2ccc(F)cc2)c1C(=O)O	5	9	37*	3	3	21
O=C(COC(=O)c1ccc([N+](=O)[O-])cc1)NC1CCCC1	10	14	6	-3	8	.
CC(=O)c1c(C)[nH]c(C(=O)OCC(=O)Nc2ccc(Cl)cc2[N+](=O)[O-])c1C	4	4	48*	6	-1	32*
CC(NC(=O)COC(=O)CC(c1ccccc1)c1ccccc1)c1ccccc1 (stereo unspecified)	5	6	59*	9	1	47*
COc1cccc(/C=C/C(=O)OCC(=O)Nc2cc(S(=O)(=O)N3CCOCC3)ccc2C)c1	5	9	55*	-1	1	42*
O=C(COC(=O)c1ccc(-n2cnnn2)cc1)Nc1cc(Cl)ccc1F	1	-5	34*	-1	-4	28
COc1cc(C)ccc1OCc1cc(C(=O)N2CCCCCCC2)no1	-3	-2	5	-1	8	.
Clc1cc(Cl)cc(CN2CCN(c3ncc(Cc4ccccc4)cn3)CC2)c1	0	.	.	.	.	.
O=C(N[C@H]1CC[C@H](CCNS(=O)(=O)c2ccc(Cl)cc2)O[C@@H]1CO)c1cccc(F)c1	-4	.	.	.	.	.
COc1cccc(CNC(=O)c2ccc(Cl)c(S(=O)(=O)N3CCOCC3)c2)c1	-8	-2	9	1	5	.
CN(CC(=O)Nc1ccc(N2CCOCC2)cc1)C(=O)Cc1ccccc1	2	1	2	2	7	.
CC(=O)c1ccc(NC(=O)COC(=O)CC2CC3CCC2C3)cc1 (stereo unspecified)	-3	22	34*	9	12	14
CC(C)(C)c1cc(CCC(=O)NCCc2ccccn2)cc(C(C)(C)C)c1O	10	0	0	2	7	.
Cc1ccc2nc(-c3cccs3)oc(=O)c2c1	4	2	54*	-1	11	54*
CCOc1ncccc1C(=O)OCC(=O)Nc1ccc(C)c(S(=O)(=O)N2CCOCC2)c1	-7	13	75*	-5	9	76*
Cc1ccc(S(=O)(=O)n2nc(OC(=O)c3c(F)cccc3Cl)cc2N)cc1	9	4	34*	15	9	12
Cc1nc2ccc(C(=O)OCc3nnc(-c4ccccc4)o3)cc2nc1C	1	.	35*	9	14	18
CCOc1ccc(OCC(=O)Nc2ccc(N3CCCCC3)cc2)cc1	1	6	2	11	10	.
Cn1c(=O)c2nc(Cl)c(-c3ccccc3)nc2n(C)c1=O	-2	-3	33*	-1	2	38*
COC(=O)C1=C(C)N(Cc2ccccc2C(F)(F)F)C(=NCc2cc(OC)c(OC)c(OC)c2)NC1c1cccc(C(F)(F)F)c1 (stereo unspecified)	1	.	.	.	.	.
CC(C)C[C@H](NC(=O)c1nccs1)C(=O)N1CCC[C@H]1C(=O)NCc1ccccc1	8	.	.	.	.	.
O=C(CSc1ccc2c(c1)OCCO2)Nc1ccc(Br)cn1	-1	5	0	-2	4	.
CC(C)[C@H](NS(=O)(=O)c1ccccc1)C(=O)OCC(=O)NC(=O)NC1CCCCC1	-6	11	-4	2	8	.

Assay outcomes as filed in PubChem.
